Where “and” joins values, the source holds several entries; their conditions need not be identical. Equal entries are not always repeated. Inconclusive results are not listed. Calls of active or inactive are those of the source.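 Rule for the calls, unless noted: active = compounds whose dose series gives a full or clear partial fitted curve of increased nuclear translocation; inconclusive = weak partial curve or effect only at the top dose; inactive = no dose-dependent translocation response.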
Tested on: not listed separately
Assay: NFAT Signaling Pathway (AID 444; active = well fitted curve in either direction with a large enough effect, not every such curve was filed as active;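 note: carbachol stimulus at about its EC50 of 1 µM final; % is set by controls: 0 for no effect and ±100 for the full control effect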)
Details: Jurkat NFAT-bla M1, carbachol, beta-lactamase ratio, 5 h; at 17.2 µM (top of the series)
Summary of the method: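 Jurkat cells with NFAT-driven β-lactamase reporter and co-expressed M1 receptor, stimulated with carbachol (final 1 uM, ~EC50), compound titration, 5 h at 37 °C. CCF4 loaded 1 h at RT; 460/530 nm ratio gave %activity and AC50.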

Activity change, negative = inhibition, inactive:
COC(=O)[C@@H]1[C@@H]2C[C@H]3c4[nH]c5ccccc5c4CCN3C[C@@H]2CC[C@@H]1O -15% and 0.703% and 5.17%, C[C@H](N=C(NC#N)Nc1ccncc1)C(C)(C)C 5.32%, C[C@@H](CCc1ccc(O)cc1)NCCc1ccc(O)c(O)c1 -17.4%

Same assay, conditions: Jurkat NFAT-bla M1, carbachol, beta-lactamase ratio, 5 h; at 38 µM (top of the series)

Activity change, negative = inhibition, inactive:
CC(N)=NCCC[C@H](N)C(=O)O 5.13%, N[C@@H]1CCN(O)C1=O 0.992%, NC[C@](O)(CS(=O)(=O)O)c1ccc(Cl)cc1 -5.4%, COc1ccccc1NC(=O)Nc1nc(-c2cccnc2)nc2ccccc12 4.7%, CC1=C(\C=C/C(C)=C/C=C\C(C)=C\C(=O)O)C(C)(C)CCC1 4.1%, N[C@]1(C(=O)O)CCc2cc(C(=O)O)ccc21 3.1%, O=C(O)[C@H]1CCCNC1 2.68%, O=C(O)[C@H]1CN(CCCP(=O)(O)O)CCN1 8.84%, C[C@@](N)(C(=O)O)c1ccc(C(=O)O)cc1 6.09%, C[C@H](N=C(NC#N)Nc1ccncc1)C(C)(C)C 6.54%, CC(N)=NCCCC[C@H](N)C(=O)O -3.86%, C[C@@H](CCc1ccc(O)cc1)NCCc1ccc(O)c(O)c1 -12.7%, CC(C)[C@@H]1[C@H]2CC[C@H](C2)[C@H]1N 2.88%, C[C@@H]1C[C@@H]2[C@H]3CCC4=CC(=O)C=C[C@]4(C)[C@]3(F)[C@@H](O)C[C@@]2(C)[C@@]1(O)C(=O)CO 7.2%, N[C@H](CCC(=O)N[C@H](CSN=O)C(=O)NCC(=O)O)C(=O)O 0.964%, S=C(S)O[C@@H]1C[C@@H]2C[C@H]1[C@@H]1CCC[C@H]21 -4.29%

Tested on: not listed separately
Assay: Stat Signaling Pathway (AID 446; active = well fitted curve in either direction with a large enough effect, not every such curve was filed as active;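 note: ME-180 cervical cancer cells given 40 pM IL-6 alongside compound; SIE-controlled beta-lactamase reporter measured as 460/530 nm FRET emission ratio; % is set by controls: 0 for no effect and ±100 for the full control effect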)
Details: ME-180 SIE beta-lactamase reporter, IL-6 stimulated, 5 h; at 17.2 µM (top of the series)
Summary of the method: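 IL-6/STAT signaling read in ME-180 cells via an SIE beta-lactamase reporter. Stimulus was 40 pM IL-6 (its AC50) for 5 hrs, so both activation and inhibition register.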

activity, negative = inhibition, inactive:
CC[N+](C)(CC)CCC[n+]1c(-c2ccccc2)c2cc(N)ccc2c2ccc(N)cc21 -13.1%, CO[C@@]12C[C@@H](COC(=O)c3cncc(Br)c3)CN(C)[C@H]1Cc1cn(C)c3cccc2c13 -10.5%, COC(=O)[C@@H]1[C@@H]2C[C@H]3c4[nH]c5ccccc5c4CCN3C[C@@H]2CC[C@@H]1O 5.5% and -1.53% and 0.108%, CCN(Cc1ccncc1)C(=O)[C@@H](CO)c1ccccc1 -6.07%, CNCC[C@H](Oc1ccccc1OC)c1ccccc1 -0.439%, C[C@H](N=C(NC#N)Nc1ccncc1)C(C)(C)C -8.19%, C[C@@H](CCc1ccc(O)cc1)NCCc1ccc(O)c(O)c1 13.9%

Same assay, conditions: ME-180 (cervical carcinoma) SIE beta-lactamase reporter, IL-6 stimulated, 5 h; at 38 µM (top of the series)

activity, negative = inhibition, inactive:
CC(N)=NCCC[C@H](N)C(=O)O -24.9%, N[C@@H]1CCN(O)C1=O 21.4%, COc1ccccc1NC(=O)Nc1nc(-c2cccnc2)nc2ccccc12 4.21%, N[C@]1(C(=O)O)CCc2cc(C(=O)O)ccc21 -13%, O=C(O)[C@H]1CCCNC1 -8.68%, O=C(O)[C@H]1CN(CCCP(=O)(O)O)CCN1 7.55%, CCN(Cc1ccncc1)C(=O)[C@@H](CO)c1ccccc1 -7.02%, C[C@@](N)(C(=O)O)c1ccc(C(=O)O)cc1 4.5%, CNCC[C@H](Oc1ccccc1OC)c1ccccc1 4.82%, C[C@H](N=C(NC#N)Nc1ccncc1)C(C)(C)C -12.4%, CC(N)=NCCCC[C@H](N)C(=O)O -14%, C[C@@H](CCc1ccc(O)cc1)NCCc1ccc(O)c(O)c1 -16.8%, CC(C)[C@@H]1[C@H]2CC[C@H](C2)[C@H]1N 4.64%, C[C@@H]1C[C@@H]2[C@H]3CCC4=CC(=O)C=C[C@]4(C)[C@]3(F)[C@@H](O)C[C@@]2(C)[C@@]1(O)C(=O)CO -19.7%, N[C@H](CCC(=O)N[C@H](CSN=O)C(=O)NCC(=O)O)C(=O)O 14.7%, S=C(S)O[C@@H]1C[C@@H]2C[C@H]1[C@@H]1CCC[C@H]21 -20.1%

Target: Glucocorticoid receptor (Homo sapiens) (UniProt P04150)
Sequence (P04150 whole entry, looked up): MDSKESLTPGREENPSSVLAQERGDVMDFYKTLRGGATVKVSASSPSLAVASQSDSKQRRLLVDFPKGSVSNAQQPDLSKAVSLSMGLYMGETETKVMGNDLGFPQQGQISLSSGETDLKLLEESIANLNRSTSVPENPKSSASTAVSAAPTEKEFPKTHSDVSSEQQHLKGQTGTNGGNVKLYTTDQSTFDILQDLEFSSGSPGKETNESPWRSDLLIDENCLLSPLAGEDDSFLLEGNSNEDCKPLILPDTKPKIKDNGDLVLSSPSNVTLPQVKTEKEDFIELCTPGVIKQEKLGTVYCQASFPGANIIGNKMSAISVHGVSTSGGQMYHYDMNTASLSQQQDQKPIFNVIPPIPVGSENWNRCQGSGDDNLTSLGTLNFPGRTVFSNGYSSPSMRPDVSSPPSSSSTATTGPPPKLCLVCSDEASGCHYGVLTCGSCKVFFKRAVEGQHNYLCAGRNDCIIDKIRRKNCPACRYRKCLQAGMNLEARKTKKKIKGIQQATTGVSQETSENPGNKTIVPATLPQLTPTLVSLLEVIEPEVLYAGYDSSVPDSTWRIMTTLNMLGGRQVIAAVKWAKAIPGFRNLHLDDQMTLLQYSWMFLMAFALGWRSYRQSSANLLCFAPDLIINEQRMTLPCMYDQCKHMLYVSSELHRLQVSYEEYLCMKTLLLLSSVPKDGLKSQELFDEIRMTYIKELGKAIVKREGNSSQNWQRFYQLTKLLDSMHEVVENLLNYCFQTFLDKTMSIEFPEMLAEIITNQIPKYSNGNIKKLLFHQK
Assay: GR-GFP Redistribution (AID 450); note: potency is the fitted concentration of half-maximal effect
Details: U2OS GR-GFP nuclear translocation, laser cytometry, 2 h

Potency, inactive:
CC[N+](C)(CC)CCC[n+]1c(-c2ccccc2)c2cc(N)ccc2c2ccc(N)cc21 > 20.6 µM, N[C@H](C(=O)O)c1ccc(C(=O)O)c(O)c1 > 46 µM, O=C(O)Cc1cc2ccccc2nc1C(=O)O > 46 µM, CC(N)=NCCC[C@H](N)C(=O)O > 46 µM, N[C@@H]1CCN(O)C1=O > 46 µM, NC[C@](O)(CS(=O)(=O)O)c1ccc(Cl)cc1 > 46 µM, CO[C@@]12C[C@@H](COC(=O)c3cncc(Br)c3)CN(C)[C@H]1Cc1cn(C)c3cccc2c13 > 20.6 µM and > 46 µM, COc1ccccc1NC(=O)Nc1nc(-c2cccnc2)nc2ccccc12 > 46 µM, CC(C)SC(=N)N > 46 µM, O=C(O)COc1ccc(OCCNC[C@@H](O)COc2ccccc2)cc1 > 46 µM, N[C@H](CCC(=O)NCC(=O)O)C(=O)O > 46 µM, CC1=C(\C=C/C(C)=C/C=C\C(C)=C\C(=O)O)C(C)(C)CCC1 > 46 µM and > 20.6 µM, CCC(=O)O[C@H](CC(=O)O)C[N+](C)(C)C > 46 µM, N[C@]1(C(=O)O)CCc2cc(C(=O)O)ccc21 > 46 µM, C[C@@](N)(C(=O)O)c1ccc(P(=O)(O)O)cc1 > 46 µM, C[C@H](C[C@H](N)C(=O)O)C(=O)O > 46 µM, O=C(O)[C@H]1CCCNC1 > 46 µM, O=C(O)[C@H]1CN(CCCP(=O)(O)O)CCN1 > 46 µM, NCCC(=O)O > 46 µM, N[C@@H](C(=O)O)c1ccc(P(=O)(O)O)cc1 > 46 µM, C[C@@](N)(C(=O)O)c1ccc(C(=O)O)cc1 > 46 µM, N[C@H](C(=O)O)c1nn[nH]n1 > 46 µM, N[C@H](C(=O)O)[C@@H]1C[C@@H]1C(=O)O > 46 µM, C[C@H](N=C(NC#N)Nc1ccncc1)C(C)(C)C > 46 µM and > 20.6 µM, CC[C@](N)(CCC(=O)O)C(=O)O > 46 µM, CC(N)=NCCCC[C@H](N)C(=O)O > 46 µM, C[C@@H](CCc1ccc(O)cc1)NCCc1ccc(O)c(O)c1 > 46 µM and > 20.6 µM, CC(C)[C@@H]1[C@H]2CC[C@H](C2)[C@H]1N > 46 µM, N[C@H](C(=O)O)c1ccc(C(=O)O)cc1 > 46 µM, C=C[C@@]1(C)CC(=O)[C@@]2(O)[C@@]3(C)[C@@H](O)CCC(C)(C)[C@@H]3[C@H](O)[C@H](OC(C)=O)[C@@]2(C)O1 > 46 µM, N[C@H](CCC(=O)N[C@H](CSN=O)C(=O)NCC(=O)O)C(=O)O > 46 µM, c1ccc2oc(C3=NCCN3)cc2c1 > 46 µM, CC(C)(C)NC[C@H](O)COc1cccc2[nH]c(=O)[nH]c12 > 46 µM, CCC(=O)N[C@@H]1Cc2ccccc2[C@@H](c2ccccc2)C1 > 46 µM, S=C(S)O[C@@H]1C[C@@H]2C[C@H]1[C@@H]1CCC[C@H]21 > 46 µM

Reference: PubChem BioAssay (NCATS)
